# Experimental data as given in PubChem BioAssay AID501 (PCMD, 2006).
# Out of some 62,000 compounds screened, about 35 (0.06%) were called active. Only a selection was taken, and actives are over-represented in it overall. Unmarked numbers belong to inactive results. No stated cut-off is given here; in the data, active means inhibition above about 32% (passing the limit was not always enough); inconclusive means no clear call, values can overlap the other calls.
# Target: Cathepsin S (Homo sapiens) (UniProt P25774)
# Sequence (P25774 115-331 limits assumed): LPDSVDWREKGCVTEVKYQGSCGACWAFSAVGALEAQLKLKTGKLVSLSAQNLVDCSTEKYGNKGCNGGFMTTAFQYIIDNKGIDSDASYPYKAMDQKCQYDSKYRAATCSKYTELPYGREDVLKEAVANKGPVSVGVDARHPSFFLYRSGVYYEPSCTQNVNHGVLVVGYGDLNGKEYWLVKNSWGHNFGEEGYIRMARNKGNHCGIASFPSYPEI
# Experiment: inhibitors of human cathepsin S, biochemical, compound mixtures (AID 501);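 further: 0% = enzyme without compound and 100% = blank without enzyme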
# Conditions: recombinant cathepsin S, AMC dipeptide fluorescence, pooled mixtures; stronger effect = higher value;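 tested at 5 µM per compound within 10-compound mixtures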
row,Structure (SMILES),inhibition
1,CCN(CC)S(=O)(=O)c1ccc(NC(=O)CN(c2cccc(F)c2)S(C)(=O)=O)cc1,-8.46%
2,CN1CCN(Cc2c(O)ccc3c2oc(=O)c2ccccc23)CC1,6.08%
3,CC(C)Nc1nc(N(c2ccccc2)c2ccccc2)nc(-n2ccnc2)n1,-8.9%
4,CC(CNC(=O)c1ccc(Br)o1)NC(=O)c1ccc(Br)o1 (centres undefined),6.17%
5,CCOC(=O)C1CCN(C(=O)C2CCN(S(=O)(=O)CC)CC2)CC1,6.47%
6,CCCCc1cc(=O)oc2cc(C)cc(OCc3nn[nH]n3)c12,1.43%
7,c1ccc2c(c1)OCC(CNc1ncnc3nc[nH]c13)O2 (centres undefined),-0.615%
8,CCc1c(C)nc(N)n2c(SCC(=O)N3CCN(c4ccccc4)CC3)nnc12,-12.8%
9,CCOC(=O)c1c(NC(=O)c2ccc(Br)o2)sc2c1CCCC2,-2.96%
10,O=C(Nc1cccnc1)c1noc2c1CCCCC2,10.9%
11,COC(=O)c1ccc(NC(=O)CN(c2ccc(C)cc2)S(=O)(=O)c2c(C)n[nH]c2C)cc1,-7.46%
12,CC(=O)NCCc1ccc(S(=O)(=O)N(C)C2CCS(=O)(=O)C2)cc1 (centres undefined),30%
13,O=C(NCCc1ccco1)c1nn(Cc2ccccc2)c(=O)c2ccccc12,11.9%
14,Cc1cccc(N2CCN(C(c3ccccc3)c3nnnn3CC3CCCO3)CC2)c1C (centres undefined),6.28%
15,CCOc1ccccc1Nc1nnc(SCC(=O)Nc2cc(C)on2)s1,8.96%
16,NC(=O)c1ccsc1NC(=O)c1ccco1,7.91%
17,Cc1nnc(SCCCn2c(N3CCCCC3)nc3c2c(=O)[nH]c(=O)n3C)s1,37.6% (active)
18,COc1ccc(C)cc1NC(=O)c1[nH]c(C)c(C(C)=O)c1C,-3.92%
19,CCn1ncc(Br)c1C(=O)Nc1cc(C)ccc1F,6.74%
20,O=S(=O)(NCCNS(=O)(=O)c1ccccc1)c1ccccc1,-7.43%

row,Structure (SMILES),inhibition
1,COc1ccc(-n2ncc3c(N4CCc5ccccc54)ncnc32)cc1,-6.55%
2,CCOc1ccc(-c2nnc(-c3ccco3)o2)cc1,-3.01%
3,CCOC(=O)C1=C(CC)Nc2ccccc2N=C1NC(=O)c1cccc(S(=O)(=O)N2CCCC2)c1,-5.2%
4,N#Cc1nc(N)nc(N(c2ccccc2)c2ccccc2)n1,49.2% (active)
5,Cn1c(=O)cc(SCC(=O)N2CCCC2)c2cc(Cl)ccc21,1.36%
6,Cc1cc(=O)[nH]c(SCC(=O)N2c3ccccc3CC2C)n1 (centres undefined),33.4%
7,CCC(=O)NC(=Nc1nc2ccccc2s1)NC(=O)CC,-2.2%
8,CC(C)NS(=O)(=O)c1ccc(OCC(=O)Nc2ccc3c(c2)OCCO3)cc1,22.9%
9,Cc1cc(C)nc(SCc2ccccc2C#N)n1,-2.31%
10,C=C(C)Cn1c(N2CCCC2)nc2c1c(=O)[nH]c(=O)n2C,-0.005%
11,COc1ccc(N(CC(=O)NC2CCCCCCC2)S(=O)(=O)c2c(C)nn(C)c2C)cc1,-2.48%
12,CCOC(=O)CSc1nnc(CNc2nc(-c3ccccc3)cs2)n1C,-5.74%
13,CC(C)N1C(=O)C2C(C(=O)NC3CCCCC3)C3C=CC2(O3)C1C(=O)NC1CCCC1 (centres undefined),-8.37%
14,CCOc1cc(C(=O)Nc2ncccn2)cc(OCC)c1OCC,31.7%
15,CCN(CC)C(=O)CSc1nnc(-c2ccc(S(=O)(=O)NCc3ccccc3Cl)cc2)o1,6.42%
16,CCOc1ccc(NC(=O)Nc2ccc(N(C)C(C)=O)cc2)cc1,-16.6%
17,Cc1ccc2c(c1)N(C(=O)CCC(=O)N1CCc3ccccc3C1)CCO2,-12.7%
18,COc1ccc(CCn2c(NCCCN3CCOCC3)nc3c2c(=O)[nH]c(=O)n3C)cc1,5.43%
19,CCCc1nc(-c2ccccc2O)n(-c2ccccc2)n1,-4.97%
20,Fc1ccc2[nH]c3c(N4CCN(Cc5ccc6c(c5)OCO6)CC4)ncnc3c2c1,-6.06%

row,Structure (SMILES),inhibition
1,CCOC(=O)c1sc(N(Cc2ccccc2)C(=O)CN2C(=O)CN(C)C2=O)nc1C,-1.84%
2,CCOC(=O)CSc1nnc(CNc2ccc(F)cc2)o1,-5.03%
3,O=C(O)c1ccc(-n2cccc2)cc1O,5.17%
4,CC(CCc1ccccc1)NC(=O)c1ccc(Br)o1 (centres undefined),-7.32%
5,Cn1cnc2c1c(=O)n(Cc1c(Cl)cccc1Cl)c(=O)n2C,-2.21%
6,O=c1/c(=C/c2ccc(CNS(=O)(=O)c3ccccc3)o2)sc2n1CCN=2,-0.38%
7,O=c1cc(CO)oc(CN2CCC(Cc3ccccc3)CC2)c1O,4.81%
8,COc1ccc(C(c2nnnn2Cc2cccs2)N2CCN(c3ccccc3)CC2)cc1OC (centres undefined),-6.06%
9,O=C(O)C1CC=CCC1C(=O)NCCc1ccccc1 (centres undefined),-14.2%
10,C=CCN1C(=O)C(O)(CC(=O)c2ccc(Cl)cc2)c2ccccc21 (centres undefined),-18%
11,CCNS(=O)(=O)c1ccc(NC(=O)Nc2cccc(C(F)(F)F)c2)cc1,-6.53%
12,Cn1c(C(=O)NCCN2CCc3ccccc3C2)cc2c(=O)[nH]c3ccccc3c21,45.6% (active)
13,O=C(COc1ncnc2ccccc12)NC(=O)NCc1ccccc1,-8.35%
14,O=C(NCc1ccccn1)Nc1ccc(F)cc1,17.6%
15,CCn1c(=O)cc(O)c2ccccc21,9.68%
16,CCN(CCCCOC(=O)c1ccc(OC)c(OC)c1)C(C)Cc1ccc(OC)cc1 (centres undefined),14.3%
17,Cc1ccc(-c2noc(CSc3nnc(-c4ccccc4)n3C)n2)cc1,-4.08%
18,Cc1nc(N2CCCC2C(=O)O)c2oc3ccccc3c2n1 (centres undefined),8.31%
19,CC1CCCC(N2CCN(C(=O)c3ccc(F)cc3)CC2)C1 (centres undefined),-4.6%
